Source: PubChem
ERa SRC1 pot – enhancers of ERα–SRC-1 coactivator binding, primary screen, biochemical, TR-FRET, ERα LBD, low estradiol; AID 639, 2007; TR-FRET ERalpha-LBD/SRC-Cy5 coactivator binding, 2 h; 100 = basal binding, no effect; Estrogen receptor (Homo sapiens), P03372; 86,000 tested, 1.3% active; coactivator binding (% of control), % at 25.6 µM; in the data active = activity above about 200%;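 note: binding measured in presence of low estradiol as agonist stimulus; 0% = peptide alone without receptor and 100% = receptor with peptide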
Smad3 inh – Smad3/FoxH1 peptide binding inhibitors, primary screen, biochemical, TR-FRET | Mothers against decapentaplegic homolog 3 (Homo sapiens), P84022 | TR-FRET Smad3/Dy647-FoxH1 peptide binding, europium anti-His | inhibition, % at 25 µM | 88,000 tested, 0.29% active;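 active = compounds that reduce the energy-transfer binding signal between the protein and its labelled peptide by more than half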;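 note: 0% = Smad3 plus labelled peptide maximal FRET and 100% = peptide-only background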
ERa SRC1 inh – ERα–SRC-1 coactivator interaction inhibitors, primary screen, biochemical, TR-FRET, ERα LBD, estradiol-bound. inhibition, % at 25.6 µM. 86,000 tested, 1.7% active. Estrogen receptor (Homo sapiens), P03372. TR-FRET ER-alpha LBD / SRC-1 peptide; in the data active = inhibition above about 50%;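 note: 0% = receptor plus peptide control and 100% = peptide only without receptor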
FAK blocker – FAK kinase inhibitors, primary screen, biochemical. biochemical FAK kinase activity assay. AID 727, 2007. inhibition, %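 (tested at 7 µM)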. 97,000 tested, 0.84% active; in the data active = inhibition above about 19%;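 note: 0% = DMSO and 100% = reference compound high control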
Target sequence (Q05397 whole entry, looked up): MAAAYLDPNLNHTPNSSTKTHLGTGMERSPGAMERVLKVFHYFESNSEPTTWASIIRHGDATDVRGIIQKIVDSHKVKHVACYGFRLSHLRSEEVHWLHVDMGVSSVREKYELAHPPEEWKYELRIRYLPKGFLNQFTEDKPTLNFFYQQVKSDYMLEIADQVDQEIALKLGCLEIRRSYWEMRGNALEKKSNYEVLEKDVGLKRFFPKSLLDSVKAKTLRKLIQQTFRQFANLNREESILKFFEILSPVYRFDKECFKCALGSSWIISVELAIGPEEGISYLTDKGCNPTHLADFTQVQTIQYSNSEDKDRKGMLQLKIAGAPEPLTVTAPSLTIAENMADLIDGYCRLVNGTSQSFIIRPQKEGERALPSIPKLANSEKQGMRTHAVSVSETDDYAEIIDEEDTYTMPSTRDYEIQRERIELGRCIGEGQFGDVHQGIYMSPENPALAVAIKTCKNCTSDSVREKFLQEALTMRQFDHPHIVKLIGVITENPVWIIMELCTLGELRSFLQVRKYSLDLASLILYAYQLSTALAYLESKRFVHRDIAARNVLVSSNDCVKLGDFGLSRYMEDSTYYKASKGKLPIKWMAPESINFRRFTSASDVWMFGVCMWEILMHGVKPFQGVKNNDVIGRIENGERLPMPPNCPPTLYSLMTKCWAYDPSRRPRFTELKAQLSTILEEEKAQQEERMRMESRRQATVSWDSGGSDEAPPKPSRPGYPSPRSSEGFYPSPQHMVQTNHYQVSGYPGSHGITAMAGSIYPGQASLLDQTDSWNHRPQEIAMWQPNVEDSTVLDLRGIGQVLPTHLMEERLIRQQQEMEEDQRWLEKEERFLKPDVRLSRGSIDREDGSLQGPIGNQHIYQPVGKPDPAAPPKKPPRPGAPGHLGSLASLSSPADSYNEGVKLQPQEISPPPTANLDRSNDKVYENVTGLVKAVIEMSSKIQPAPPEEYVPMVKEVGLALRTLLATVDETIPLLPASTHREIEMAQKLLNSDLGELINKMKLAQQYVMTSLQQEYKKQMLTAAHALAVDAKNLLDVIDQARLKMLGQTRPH
Calb biofilm kill – clotrimazole potentiators killing Candida biofilms, primary screen, with clotrimazole, Alamar Blue; C. albicans biofilm + clotrimazole; inhibition, % at 6 µM; 85,000 tested, 0.14% active;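 active = inhibition above 20%; inactive = inhibition below 20%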;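 note: preformed 24 hr biofilms exposed to compound for 48 hr; 0% = biofilm without compound and 100% = blank killed by clotrimazole plus chlorhexidine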
ERb SRC1 inh – inhibitors of ERβ-SRC1 coactivator interaction, primary screen, biochemical, TR-FRET, ERβ LBD, SRC-1 peptide | TR-FRET ER-beta LBD / SRC1-Cy5 peptide binding; receptor agonist-loaded with 1 µM estradiol | inhibition, % at 25.6 µM | 86,000 tested, 1.3% active | AID 633, 2007;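 active = compounds whose percent inhibition of the receptor-coactivator binding signal exceeds about 50% in the single-dose screen, limit read from the data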;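 note: 0% = receptor plus peptide wells without compound and 100% = peptide-only wells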
The depositor's hits bear a star; · = not tested or not shown; [ ] = dose if it differs, or a comment. The list is not random: actives were taken first. Their share in the collection is about 3.3%.

SMILES	ERa SRC1 pot	Smad3 inh	ERa SRC1 inh	FAK blocker	Calb biofilm kill	ERb SRC1 inh
N#Cc1sc2nc(-c3ccccc3)cc(-c3ccco3)c2c1N	13.9	20.5	88.5*[fluorescence artefact?]	11.7	8.0	76.2*[fluorescence artefact?]
COC(=O)Nc1c(-c2ccccc2)nc2ccc(C)cn12	100.5	1.3	2.8	·	1.8	83.0*
COc1ccc(C[C@H](O)CN2CCOCC2)cc1	·	-7.0	·	·	·	·
COc1cc(C(=O)Nc2ccc(-c3nc4cc(C)ccc4o3)c(O)c2)cc(OC)c1OC	245.9*	10.1	11.1	2.1	3.4	16.5
COc1cc(NC(=O)c2noc3c2CCC3)c(OC)cc1Cl	24.5	-4.5	87.9*[fluorescence artefact?]	·	-2.6	86.5*[fluorescence artefact?]
COc1ccc(N(CC(=O)NCc2ccco2)S(=O)(=O)c2ccc(OC)c(OC)c2)cc1	93.6	-10.9	1.9	·	4.0	54.2*[fluorescence artefact?]
CCN(CC)c1c(-c2ccccc2)c2cc(C)ccc2[nH]c1=O	248.1*[fluorescence artefact?]	50.4*[fluorescence artefact?]	25.9	·	12.0	40.1
Oc1ccc(C2Nc3cccc4cccc(c34)N2)c(O)c1	30.0	10.2	28.4	7.6	7.3	35.5
Cc1cc(OC(=O)c2ccco2)c2c(C)cc(=O)oc2c1	272.4*	20.4	5.5	4.9	7.2	5.2
CCOC(=O)Cn1c(-c2nonc2NC(=O)c2ccccc2F)nc2ccccc21	322.4*	-19.0	25.2	-0.6	-1.7	29.5
Cc1nn(Cc2ccc(C(=O)Nc3nc4c(C)cccc4s3)o2)c(C)c1Br	136.5	8.2	50.3*	-1.3	2.7	26.9
CC(C)NC(=O)c1ccc(COCC(F)(F)C(F)F)cc1	108.5	65.2*	-5.0	1.4	0.1	-18.2
C[N+](C)(C)c1cc2c(nn1)Nc1ccccc1S2	·	40.8	·	·	·	·
CCc1ccc(S(=O)(=O)c2n[nH]n3c2nc(=O)c2ccccc23)cc1	560.5*[fluorescence artefact?]	-2.7	6.3	-3.5	5.7	7.4
O=C(CSc1nnnn1-c1ccccc1)Nc1nsc(-c2ccc(Cl)cc2)n1	140.6	-29.5	72.9*	·	4.6	39.2
CCOc1ccccc1N1CCN(S(=O)(=O)c2ccc3c4c(cccc24)C(=O)N3)CC1	55.4	3.4	38.8	5.4	10.1	55.6*[fluorescence artefact?]
CO/N=C/c1cc([N+](=O)[O-])ccc1Sc1ccc(C)cc1	·	·	·	-0.2	·	·
COc1ccc(-c2nnc(SCC(=O)NC(=O)NCc3ccccc3)o2)cc1	312.5*[fluorescence artefact?]	-26.0	20.9	1.5	3.7	8.0
O=C(COC(=O)c1cccnc1SCC(=O)NCc1ccccc1)NCc1ccccc1	252.3*[fluorescence artefact?]	-53.5	3.3	-2.5	5.1	11.1
Cc1csc2nc(CCNS(=O)(=O)c3ccc4c(c3)OCCO4)cn12	58.4	-0.2	53.8*	-3.0	-1.7	24.4
Cc1ccc(NC(=O)Cn2c(=O)oc3cc(S(=O)(=O)N4CCC(C)CC4)ccc32)cc1C	52.0	1.9	42.7	-5.0	5.2	61.6*[fluorescence artefact?]
CC(C)c1nnc(NC(=O)Cc2cccs2)s1	88.9	-3.9	12.7	·	10.1	24.0
CCOC(=O)c1[nH]c2ccccc2c1N=CN(CC)CC	134.3	6.6	-0.5	1.3	6.7	3.1
COc1ccc(NC(=O)CSc2nc3ccccc3c(=O)n2CCCN2CCCCC2)c(OC)c1	97.7	-6.0	5.5	0.3	11.7	-1.6
O=C(O)CCn1c(=O)c2ccccc2c2ccccc2c1=O	106.4	2.8	-18.1	-0.5	4.8	-3.5
SMILES	ERa SRC1 pot	Smad3 inh	ERa SRC1 inh	FAK blocker	Calb biofilm kill	ERb SRC1 inh
COCc1cc(C)nc(SCC(=O)Nc2ccccc2C)c1C#N	135.0	3.1	-3.3	-5.5	4.7	-11.4
Cc1ccnc(NS(=O)(=O)c2ccc(NC(=O)Cc3cccs3)cc2)n1	48.7	0.8	66.8*	4.0	-1.0	61.7*
Clc1ccc(CSCCc2ccncc2)cc1Cl	·	5.9	·	·	·	·
CCO[P@]1(=O)OC[C@@H]2O[C@H](n3cnc4c(N)ncnc43)[C@H](O)[C@H]2O1	·	-7.7	·	·	·	·
CC12CN3CC(C)(CN(C1)C3c1ccccc1Cl)C2O (centres undefined)	·	·	·	6.8	·	·
CCn1c(SCCC#N)nnc1-c1ccncc1	111.1	8.1	-27.4	-0.2	4.1	-18.1
Cc1ccc(-c2nnc(-c3ccc(NC(=O)c4ccco4)cc3)o2)cc1	455.0*	11.5	21.8	10.2	5.7	12.4
CCCCCCc1cc2cc(-c3nnc(-c4ccccc4OC)o3)c(=O)oc2cc1O	49.9	3.0	46.9	1.7	-2.0	27.8
Cc1nc(OCC(=O)c2ccc(Cl)cc2)c(C#N)c2c1COC(C)(C)C2	772.6*[fluorescence artefact?]	-2.8	2.3	1.1	4.4	-9.1
CC(=O)C(C(C)=O)c1c(Cl)c(O)c(O)c2c(C(=O)c3ccccc3)coc12	82.9	6.2	22.4	6.0	4.4	55.2*[fluorescence artefact?]
Cc1c2cccc(Sc3ccccc3)c2c2c3c(cccc13)[S+](c1ccccc1)C2 (centres undefined)	·	6.8	·	·	·	·
CCOC(=O)CSc1nnc(CNc2cccc(Cl)c2)n1C	117.3	-0.3	0.0	1.1	5.8	-4.1
N=c1c(S(=O)(=O)c2ccccc2)cc2c(=O)n3ccccc3nc2n1Cc1ccco1	48.9	-0.8	76.1*[fluorescence artefact?]	1.5	8.2	79.2*[fluorescence artefact?]
c1ccc2c[n+](CCCC[n+]3ccc4ccccc4c3)ccc2c1	·	50.6*	·	·	·	·
COc1ccc(NC(=O)c2noc3c2CCC3)cc1	43.5	3.8	86.4*[fluorescence artefact?]	1.6	1.0	90.0*[fluorescence artefact?]
O=C(Nc1ccc2nn(-c3ccccc3)nc2c1)c1ccc(Br)o1	206.6*	-7.1	55.6*	·	3.7	38.6
Cc1cccc(-c2nnc(SCC#N)n2-c2cccc(Cl)c2)c1	130.9	-1.9	5.3	-2.5	11.5	-8.2
CC(=O)c1cccc(NC(=O)COc2ccc(S(=O)(=O)N3CCCCC3)cc2)c1	116.9	-12.5	3.6	1.9	-3.1	3.0
Cc1cc(C)cc(NC(=O)N2CCC(c3nc4ccccc4o3)CC2)c1	680.4*[fluorescence artefact?]	8.0	3.3	0.7	2.4	-2.4
CC(C)(C)OC(=O)N[C@@H](Cc1ccccc1)c1nnc(SCC(=O)O)o1	100.6	-1.3	3.0	-3.8	4.4	91.9*[fluorescence artefact?]
O=C(CCCn1c(=S)[nH]c2cc3c(cc2c1=O)OCO3)N1CCN(c2ccc(Cl)cc2)CC1	73.5	-11.0	66.0*	8.7	7.0	27.4
Cc1cc2n(n1)SC(Nc1ccc(F)c(Cl)c1)N2 (centres undefined)	94.3	2.2	-8.2	3.3	8.8	-3.8
CCOc1ccc(C(=O)Nc2cc(C)c3c(=O)oc4ccccc4c3n2)cc1	315.0*[fluorescence artefact?]	16.2	33.2	-16.7	4.0	25.1
